Assay results reported in article PMC4336329 (PLoS ONE, 2015).
About 14,000 (4.5%) of roughly 310,000 compounds showed an effect of 50% or more. The effect is printed as a negative number. The full list was thinned out, with strong results kept by preference.

The compounds below were run against human ether-à-go-go-related gene (hERG) potassium channel (human, UniProt Q12809) (assay: primary screen, population patch clamp on CHO cells stably expressing hERG; higher = less effect of the substance).
Chain of human ether-à-go-go-related gene (hERG) potassium channel (Q12809 whole entry, looked up): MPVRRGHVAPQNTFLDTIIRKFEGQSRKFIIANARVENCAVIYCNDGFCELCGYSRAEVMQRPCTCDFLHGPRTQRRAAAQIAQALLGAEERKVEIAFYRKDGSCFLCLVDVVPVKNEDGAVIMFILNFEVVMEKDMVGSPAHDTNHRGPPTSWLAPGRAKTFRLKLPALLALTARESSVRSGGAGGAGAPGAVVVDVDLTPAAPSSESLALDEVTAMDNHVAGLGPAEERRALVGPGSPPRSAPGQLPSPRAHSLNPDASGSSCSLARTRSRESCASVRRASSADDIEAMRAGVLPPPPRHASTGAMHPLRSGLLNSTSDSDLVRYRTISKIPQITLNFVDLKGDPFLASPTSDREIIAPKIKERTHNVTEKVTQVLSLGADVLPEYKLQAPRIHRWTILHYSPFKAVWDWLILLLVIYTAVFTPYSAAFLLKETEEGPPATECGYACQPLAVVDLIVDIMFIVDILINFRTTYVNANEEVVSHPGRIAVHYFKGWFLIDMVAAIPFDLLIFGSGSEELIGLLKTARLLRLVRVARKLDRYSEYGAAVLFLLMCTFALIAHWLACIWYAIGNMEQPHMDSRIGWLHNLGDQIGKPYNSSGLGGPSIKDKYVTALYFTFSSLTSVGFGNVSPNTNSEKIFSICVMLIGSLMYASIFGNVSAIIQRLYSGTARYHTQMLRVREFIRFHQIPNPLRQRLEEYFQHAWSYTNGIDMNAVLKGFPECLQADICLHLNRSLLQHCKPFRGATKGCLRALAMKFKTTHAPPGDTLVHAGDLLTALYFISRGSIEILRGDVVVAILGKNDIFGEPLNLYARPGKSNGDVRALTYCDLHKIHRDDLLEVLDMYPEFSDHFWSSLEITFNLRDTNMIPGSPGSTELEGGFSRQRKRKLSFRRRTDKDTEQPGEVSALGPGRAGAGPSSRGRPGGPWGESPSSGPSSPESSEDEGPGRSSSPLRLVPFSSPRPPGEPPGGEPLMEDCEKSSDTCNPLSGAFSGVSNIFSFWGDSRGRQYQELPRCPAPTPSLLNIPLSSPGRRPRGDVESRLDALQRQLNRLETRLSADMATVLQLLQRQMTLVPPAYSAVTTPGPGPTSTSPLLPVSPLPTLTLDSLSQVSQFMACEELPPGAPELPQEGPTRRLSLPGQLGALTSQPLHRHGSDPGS
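Further: peak tail current of the secondary pulse compared with the same well before compound.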

Row | SMILES | hERG current change (%, negative = inhibition) at 10uM [%]
1 | Cl.Clc1ccccc1CNCc1ccncc1 | -0.497
2 | Cc1cccc(NS(=O)(=O)c2ccc3[nH]c(=O)[nH]c3c2)c1C | 13.7
3 | Cc1occc1-c1nnc(SCC(=O)Nc2ccc3c(c2)OCO3)n1CC1CCCO1 (stereo not drawn) | -2.13
4 | CCOC(=O)CNC(=O)CSc1nnc(-c2ccncc2)n1-c1ccc(Cl)cc1 | -8.18
5 | COc1ccc(C2=NN(C(=O)c3ccco3)C(c3ccco3)C2)cc1OC (stereo not drawn) | 7.24
6 | CC1=C(C(=O)Nc2ccccc2)C(c2ccc3c(c2)OCO3)C2=C(CCCC2=O)N1 (stereo not drawn) | -14.2
7 | COc1ccccc1CN1C[C@@H]2C[C@@H](c3ccccc3OC)N3CCC[C@@]23C1=O | -14
8 | CN(CCNC(=O)c1cc2c(-c3ccccc3F)nn(C)c2s1)C1CCCCC1 | -50.8
9 | O=C(NCC1CCCN(Cc2cccc(C(F)(F)F)c2)C1)c1ccc(F)cc1 (stereo not drawn) | -58.2
10 | O=C(c1ccc(CNS(=O)(=O)c2ccccc2)cc1)N1CCN(c2ccccn2)CC1 | -28.5
11 | COc1ccc(NC(=O)c2cn(CCC#N)nc2-c2ccc([N+](=O)[O-])cc2)cc1 | 2.58
12 | Cc1c(Cl)cccc1NC(=S)N1CCN(c2ccc([N+](=O)[O-])cn2)CC1 | 2.33
13 | COc1ccc(-c2csc(NC(C)c3nc4cc(C(=O)NCCCO)ccc4n3Cc3ccc(C)cc3)n2)cc1 (stereo not drawn) | 9.34
14 | CCOC(=O)C1=C(COC(=O)c2ccc(C)s2)NC(=O)NC1C (stereo not drawn) | -5.32
15 | CCOc1ccc(CSC(=N)N)cc1[N+](=O)[O-].Cl | -65.5
16 | CCCS(=O)(=O)N1CCCC(C(=O)NCCCN2CCN(c3ccccc3F)CC2)C1 (stereo not drawn) | -21.1
17 | CCC(=O)N1CCN(c2ccc(NC(=S)NC(=O)COc3ccccc3)cc2)CC1 | -21.6
18 | CCCCCCn1c(CN2CCN(C(=O)OCC)CC2)nc2c1c(=O)n(C)c(=O)n2C | -53.5
19 | CCNc1oc(-c2cccc3ccccc23)nc1C#N | 15.7
20 | N#Cc1nc(-c2cccs2)oc1NCCc1ccccc1 | 3.08
21 | COc1ccc(OCCNS(=O)(=O)Cc2ccccc2)cc1 | 0.161
22 | Cc1ncc(CN2CCC(CO)(CCc3ccccc3)CC2)s1 | -60.4

Row | SMILES | hERG current change (%, negative = inhibition) at 10uM [%]
23 | N#Cc1c(Oc2ccc3ccccc3c2)sc(C(=O)c2ccccc2)c1N | 11.1
24 | O=C1CCC([N+](=O)[O-])C(c2ccc(Br)cc2)N1 (stereo not drawn) | 7.57
25 | O=C(O)C(=O)O.O=C(c1ccccc1F)N1CCN(Cc2ccc3c(c2)OCO3)CC1 | 6.48
26 | O=C(NCc1ccccn1)c1ccc(Cl)c(S(=O)(=O)N2CCCCC2)c1 | -10.1
27 | COc1ccc(NS(=O)(=O)c2cccc3cccnc23)cc1OC | 24.2
28 | CCN1CCN(c2c(Cl)cccc2NC(=O)c2ccc(Br)o2)CC1 | -73.6
29 | Cc1ccccc1N1CCN(C2CCCN(C(=O)c3ccc(Cl)s3)C2)CC1 (stereo not drawn) | -46.8
30 | COc1ccc(NC(=O)CSc2nnc(-c3ccccc3)n2Cc2ccco2)c(OC)c1 | -26.4
31 | COC(=O)c1nn(-c2cccc(Cl)c2)ccc1=O | 6.98
32 | CCCCc1ccc(NC(=O)C(C)CC)cc1 (stereo not drawn) | -50.5
33 | O=C1c2ccccc2C(=O)c2c1cccc2N1CCN(CCO)CC1 | -69.7
34 | Cc1c(Cl)cccc1NC(=O)COC(=O)c1c2c(nc3ccccc13)CCN(Cc1ccccc1)C2 | 2.82
35 | O=C1NC(=O)C(CCc2ccncc2)(Cc2ccc(OCc3ccccc3)cc2)C(=O)N1 | 11.8
36 | Cc1nn2c(N3CCCC3)cc(C(C)C)nc2c1-c1ccccc1 | 3.92
37 | Nc1cc(-c2nn[nH]n2)ccc1F | 11.6
38 | O=C(NCc1ccccc1)c1ccc2nc(-c3ccco3)c(-c3ccco3)nc2c1 | -10.7
39 | Cc1ccccc1C(=O)Nc1c2c(nc3ccccc13)CCCC2 | -5.54
40 | CCc1ccc(N(CC(=O)NC2CCCC2)S(=O)(=O)c2c(C)noc2C)cc1 | -7.76
41 | Cc1ccc2cc(CCNC(=O)c3cccc([N+](=O)[O-])c3)c(=O)[nH]c2c1 | -20.2
42 | Cc1ccc(C)c(/C=N/NC(=S)NC(C)C)c1 | 30.3
43 | O=C(NN1C(=O)c2cc(Br)ccc2NC1c1ccccc1Cl)c1ccncc1 (stereo not drawn) | 8.83
44 | CSc1ccccc1NC(=O)CN(Cc1ccccc1)S(C)(=O)=O | 4.1

Row | SMILES | hERG current change (%, negative = inhibition) at 10uM [%]
45 | COC(=O)Cn1c(C)c(C(C)=O)c(C(C)=O)c1C | 14.1
46 | NC(=O)c1ccc(NC(=O)CSc2nnc(-c3ccncc3)n2Cc2ccco2)cc1 | 2.42
47 | COc1cccc(CN2CCN(Cc3[nH]c4ccccc4c3C)CC2CCO)c1 (stereo not drawn) | -60.5
48 | COc1ccc(CCNCc2ccccn2)cc1OC | 0.278
49 | CCN1CCN(CC(=O)Nc2cc(C(F)(F)F)ccc2OCCOC)CC1.O=C(O)C(=O)O | -75.4
50 | O=C(Nc1nc2ccccc2[nH]1)c1ccc(OC(F)F)cc1 | -11
51 | COC(=O)[C@@H]1[C@H]2C[C@H]3c4[nH]c5ccccc5c4CCN3C[C@@H]2CC[C@@H]1O | -57.5
52 | COc1cccc(C(=O)Nc2cc([N+](=O)[O-])ccc2N2CCN(C)CC2)c1 | -71.7
53 | COc1ccc(/C=C(\NC(=O)c2ccc(C)cc2)C(=O)NCC2CCCO2)cc1 (stereo not drawn) | -8.44
54 | COc1ccc(Nc2cc(C)nc3nc(C)nn23)cc1Cl | -55.5
55 | Cc1ccc(-n2ncc(C(=O)O)c2C2CCN(C(=O)OC(C)(C)C)CC2)cc1 | -3.86
56 | CC(Nc1nc(-c2ccccc2F)nc2ccccc12)c1ccccc1 (stereo not drawn) | -3.87
57 | CCOc1cc(CNCCN(C)C)c(Cl)cc1OCC(=O)NCCc1ccccc1.Cl | -10.8
58 | Cc1cccc(N/C=C/C(=C(C#N)C#N)N(C)C)c1 | -24.5
59 | COc1cc(O)c(C(CC(=O)N2CCCC(C)C2)c2cc(OC)c(OC)c(OC)c2)c(OC)c1 (stereo not drawn) | 2.69
60 | c1ccc(Cn2nnc3c(N4CCc5ccccc5C4)ncnc32)cc1 | -21.5
61 | COc1ccc(CC(=O)NNC(=O)COc2ccc(Cl)cc2C)cc1S(=O)(=O)N1CCOCC1 | -36.1
62 | COCCCN(C(C)=O)c1nc(-c2ccc(OC)cc2)cs1 | -16.5
63 | CCc1sc(C(=O)NCc2ccccc2)cc1C | -9.06
64 | CN(C)CCCn1c(SCc2c(Cl)cccc2Cl)nnc1-c1ccncc1.O=C(O)C(=O)O | -0.471
65 | Cc1onc(-c2c(F)cccc2Cl)c1C(=O)N1CCc2ccccc2C1 | -15.7
66 | CC1(C)c2ccccc2N2CC(=O)NC21/C=C/c1ccco1 (stereo not drawn) | 2.9

Row | SMILES | hERG current change (%, negative = inhibition) at 10uM [%]
67 | CC(C)[C@H](NC(=O)c1ccco1)C(=O)N(C)Cc1c(F)cccc1Cl | -32.3
68 | Cc1ccc(NC2CCCN(C(=O)c3cnc4ccccn4c3=O)C2)cc1C (stereo not drawn) | -3.33
69 | COc1ccc(N2CC(C(=O)Nc3ccccc3C(=O)NC3CC3)CC2=O)cc1 (stereo not drawn) | -38.8
70 | CCOC(=O)c1ccc(Nc2ncnc3ccc(C)cc23)cc1 | 6.65
71 | COc1ccc(NC(=O)COC(=O)CN2C(=O)NC(C)(C)C2=O)cc1 | 2.55
72 | COc1cc(C)cc(CN2CC=C(c3ccccc3)CC2)c1O | -51.4
73 | CC(NC(=O)/C(C#N)=C/c1ccc(Cl)c([N+](=O)[O-])c1)c1ccccc1 (stereo not drawn) | 4.7
74 | COCCSc1ccccc1C(=O)N1CCc2ccccc21 | 15.1
75 | CCCn1ccnc1SC(C)C(=O)Nc1c(C)n(C)n(-c2ccccc2)c1=O (stereo not drawn) | 16.9
76 | Cc1ccc(S(=O)(=O)CCC(=O)N2CCN(c3ccc(Cl)cc3)CC2)cc1 | -23.8
77 | C=CCNc1ncnc2c1cnn2-c1ccc(C)cc1C | 3.76
78 | CC[C@@]1(O)C(=O)OCc2c1cc1n(c2=O)Cc2cc3c(CN(C)C)c(O)ccc3nc2-1.Cl | 13.6
79 | CCOCCCN1C(=O)C2C(C(=O)Nc3ccc(OCC)cc3)C3C=CC2(O3)C1C(=O)NC1CCCCC1 (stereo not drawn) | -72.8
80 | O=C(c1cc(C2CC2)nn1-c1ccccc1)N1CCN(Cc2c(F)cccc2Cl)CC1 | -36.6
81 | Cc1ccc2c(CC(=O)Nc3ccc(N4CCN(C)CC4)cc3C)coc2c1 | -72.8
82 | CCN(CC(=O)NCc1ccc(F)cc1)C(=O)CN1CCN(c2ccccc2OC)CC1 | -61.4
83 | CC(C)CCNC(=O)C(c1ccncc1)N(C(=O)Cn1nnc(-c2ccc(F)cc2)n1)c1ccccc1F (stereo not drawn) | -24.2
84 | COc1cc(C(=O)N2CCN(C/C=C/c3ccccc3)CC2)cc(OC)c1OC | -35
85 | COC(=O)C1=NN(C(=O)c2ccc(C)cc2)C(O)(c2ccc(Cl)cc2)C1 (stereo not drawn) | -31.2
86 | C=C(C)c1cccc(C(C)(C)NC(=O)N2CCN(CC)CC2)c1 | 7.13
87 | Cc1ccc(S(=O)(=O)NCC(c2ccc3c(c2)OCO3)N2CCOCC2)cc1 (stereo not drawn) | -8.63
